Here are results for 38 molecules from PubChem BioAssay (EPA / NIEHS).

The structures appear in SMILES notation. Where “and” joins values, the source holds several entries; their conditions need not be identical. Equal values may be shown once. Where a structure was tested more than once in an assay, its records may differ in their call. Calls of active or inactive are those of the source. Rule for the calls: active = hit-call score of the fitted dose curve at least 0.9, where 1 is the maximum; inactive = score below 0.9.

Tumor necrosis factor (Homo sapiens), sequence (P01375 whole entry, looked up): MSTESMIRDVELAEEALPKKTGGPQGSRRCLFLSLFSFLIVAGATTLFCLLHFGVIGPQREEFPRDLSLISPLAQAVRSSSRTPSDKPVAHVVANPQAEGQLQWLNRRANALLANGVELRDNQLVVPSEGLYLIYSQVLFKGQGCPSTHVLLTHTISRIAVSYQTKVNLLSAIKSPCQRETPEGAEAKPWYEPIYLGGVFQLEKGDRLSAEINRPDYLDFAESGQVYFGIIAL

Read-out in the assay: Tumor necrosis factor (Homo sapiens) (UniProt P01375)
Put plainly: BSK_LPS_TNFa: BioMAP Diversity Plus: LPS Assay for Tumour Necrosis Factor alpha (TNFa) Biomarker Activity (AID 2283085). Particulars: primary human HUVEC with PBMC; actives raise or lower the signal. How it is done: BSK_LPS is a cell-based, multiplexed-readout assay that uses umbilical vein endothelium and peripheral blood mononuclear cells, a human vascular primary cell co-culture, with measurements taken at 24 hours after chemical dosing in a 96-well plate.BSK_LPS_TNFa is an assay component measured in the BSK_LPS assay. It measures TNF-a antibody related to regulation of gene expression using ELISA technology.Data from the assay component BSK_LPS_TNFa was analyzed into 1 assay endpoint. This assay endpoint, BSK_LPS_TNFa, was analyzed with bidirectional fitting relative to DMSO as the negative control and baseline of activity. Using a type of binding reporter, gain or loss-of-signal activity can be used to understand changes in the signaling as they relate to the gene TNF. Furthermore, this assay endpoint can be referred to as a primary readout, because this assay has produced multiple assay endpoints where this one serves a signaling function. To generalize the intended target to other relatable targets, this assay endpoint is annotated to the cytokine intended target family, where the subfamily is inflammatory factor.
The levels of cell surface (or secreted, indicated by the prefix "s") biomarker endpoints were measured by ELISA. Overt cytotoxicity to cells in confluent adherent cultures (all systems other than the BT system) was assessed by measuring total protein levels using sulforhodamine B (SRB) staining in parallel cultures at the time of biomarker measurements, indicated as SRB endpoints. For proliferation assays for adherent cell types, individual cell types are cultured at sub-confluence and relative cell numbers quantified by SRB staining at time points optimized for each system (48 h: 3C and CASM3C systems; 72 h: BT and HDF3CGF systems; 96 h: SAg system). SRB was performed by staining cells with 0.1% SRB after fixation with 10% TCA and reading wells at 560 nm.Viability and proliferation of PBMC (T cells) was quantified by Alamar Blue reduction for the SAg and BT systems. For PBMC viability (referred to as PBMC Cytotoxicity within the assay endpoint names), cells were plated (75,000/well in a 96-well plate) and then chemical samples added for 1 h before addition of activators, SEB and TSST-1 (20 ng/mL final concentration each). Cells were incubated for 90 h. Then, Alamar Blue (20 uL/well) (Invitrogen, Cat DAL1100) was added for 6 h, and the plates were read with a fluorescence microplate reader at 546/580 nm (excitation/emission). For PBMC proliferation, cells were plated and activated as above but incubated for only 16 h prior to addition of Alamar Blue. Plates were read after 6 h.
With `CCCCC(CC)C(=O)O` (stereo not given), the result was inactive. Turning to `O=C(CC(=O)C(F)(F)C(F)(F)C(F)(F)F)c1cccs1`, the result was inactive and the half-maximal activity concentration (AC50) is 15.2 µM (active). For `O=C(CCCN1CCC(O)(c2ccc(Cl)cc2)CC1)c1ccc(F)cc1`, the outcome was inactive. For the molecule `COc1cc(OC)nc(NC(=O)NS(=O)(=O)Nc2ccccc2C(=O)N(C)C)n1`, the outcome was inactive. `O=S(=O)(O)C(F)(F)C(F)(F)C(F)(F)C(F)(F)C(F)(F)C(F)(F)C(F)(F)C(F)(F)C(F)(F)C(F)(F)F`: the AC50 is 8.87 µM (active) and 13.3 µM (active).

For `C=CC(C)(CCC=C(C)C)OC(C)=O` (stereo not given), the outcome was inactive. `OCC(F)(F)C(F)(F)C(F)(F)C(F)(F)C(F)(F)C(F)(F)C(F)(F)C(F)(F)C(F)(F)C(F)(F)C(F)(F)F`: the result was inactive and the AC50 was 1.01 µM (active).

Regarding `O=C1c2ccc(O)c(O)c2C(=O)c2c(O)ccc(O)c21`, the outcome was inactive. `Cc1ccc(N=Nc2c(O)ccc3ccccc23)c(C)c1`: the outcome was inactive.

Consider `CN(C)CCOC(c1ccccc1)c1ccccc1`, for which the outcome was inactive.

With `OCCN1CN(CCO)CN(CCO)C1`, the AC50 was 36.6 µM (active).

Take `CN(CCO)S(=O)(=O)C(F)(F)C(F)(F)C(F)(F)C(F)(F)C(F)(F)C(F)(F)C(F)(F)C(F)(F)F`: the result was inactive. On the same count and under the same terms, with `OCC(CO)(CBr)CBr` the entry was “inactive”; with `Oc1ccc(Cc2ccccc2O)cc1`, “inactive”; with `C=CC(=C)CC/C=C(\C)CCC=C(C)C`, “inactive”.

For the molecule `CCCCCCCCCCCCOS(=O)(=O)O`, the result was inactive. Regarding `Oc1c(Cl)cc(Cl)cc1Sc1cc(Cl)cc(Cl)c1O`, the AC50 was 29.9 µM (active) and 30 µM (active). The same measure, in the same setting: with `CCCCCCCCCCCC` the figure was 28.7 µM (active) and 20.7 µM (active). `Cc1cccc2c1ccc1ccccc12`: the result was inactive. In the case of `NC(=NCCCCCCN=C(N)/N=C(\N)Nc1ccc(Cl)cc1)/N=C(\N)Nc1ccc(Cl)cc1`, the AC50 is 20.5 µM (active).

As to `CCCCC=O`, the outcome was inactive.

Regarding `O=P(O)(O)CCC(F)(F)C(F)(F)C(F)(F)C(F)(F)C(F)(F)C(F)(F)C(F)(F)C(F)(F)F`, the outcome was inactive. Still for that read-out and setting: the entry for `CCC(C)c1ccccc1O` (stereo not given) is “inactive”. Regarding `CN(C)c1ccc(C(=C2C=CC(=[N+](C)C)C=C2)c2ccccc2)cc1`, the half-maximal activity concentration (AC50) is 0.0138 µM (active). For `CCOC(=O)CN[C@@H](C(=O)N1CC[C@H]1C(=O)NCc1ccc(/C(N)=N/O)cc1)C1CCCCC1`, the outcome was inactive. `CC[N+](CC)(CC)Cc1ccccc1`: the outcome was inactive. Consider `CC(C)(C)c1ccc(O)c(O)c1`, for which the AC50 was 32.8 µM (active).

Turning to `C=CC(=O)OCCC(F)(F)C(F)(F)C(F)(F)C(F)(F)C(F)(F)C(F)(F)C(F)(F)C(F)(F)F`, the outcome was inactive. Take `C=COC(=O)C(C)(C)CCCCCC`: the AC50 is 0.371 µM (active).

Regarding `Cc1ccc(C(=O)c2ccccc2)cc1`, the result was inactive. `CN(Cc1cnc2nc(N)nc(N)c2n1)c1ccc(C(=O)N[C@@H](CCC(=O)O)C(=O)O)cc1`: the outcome was inactive. Consider `CC1=NN(c2ccccc2)C(=O)C1`, for which the outcome was inactive. Same read-out and setting: with `O=C(NO)c1ccccc1` the entry was “inactive”. Consider `O=C(O)CCC(F)(F)C(F)(F)C(F)(F)C(F)(F)C(F)(F)C(F)(F)F`, for which the result was inactive. As to `CS(=O)(=O)c1ccc([C@@H](CC2CCCC2)C(=O)Nc2cnccn2)cc1Cl`, the result was inactive. As to `O=C(c1ccccc1)c1ccccc1`, the result was inactive. On the same count and under the same terms, the entry for `Oc1cc2ccccc2cc1O` is “inactive”.

As to `Clc1ccc(Nc2nnc(Cc3ccncc3)c3ccccc23)cc1`, the result was inactive.
